Assay [1] can be described thus: antimalarial activity against Dd2 strain (AID 2302;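 active = growth inhibition above 50% at the single 2 µM test dose, taken to imply half-maximal potency below 2 µM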;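 note: 0% = DMSO untreated growth and 100% = chloroquine plus artemisinin killed control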). The settings on record: P. falciparum Dd2 in RBCs, LDH growth readout, 72 h; at 2 µM; stronger effect = higher value.
Assay [2] can be described thus: HepG2 cytotoxicity, primary screen, cytotoxicity control for P. falciparum antimalarial project, cell-based, ATP luminescence (AID 2303;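 active = inhibition above 50%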;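 note: 0% = DMSO wells and 100% = digitonin-killed cells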). The settings on record: HepG2 viability, 24-48 h, at 10 µM, stronger effect = higher value.
Assay [3] deals with L-lactate dehydrogenase (Plasmodium falciparum (isolate CDC / Honduras)) (UniProt Q27743). Kind of assay: PfLDH activity inhibition – cell lysate, 3D7 strain, counter-screen for P. falciparum growth inhibition project (AID 2304).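 Note: 0% = vehicle and 100% = reference inhibitor.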 The settings on record: P. falciparum 3D7 crude extract, LDH APAD/NBT absorbance; at 2 µM; stronger effect = higher value. For orientation: Counterscreens check selectivity or assay interference.

Assay [4] in a line: inhibition of 3D7 malaria parasite growth – strain 3D7 (AID 2306).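 Note: 0% = DMSO wells and 100% = chloroquine plus artemisinin control wells.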 The settings on record: P. falciparum 3D7 erythrocytic growth, LDH absorbance, 72 h; at 2 µM; stronger effect = higher value.
In assay [5] the target is Calcium-dependent protein kinase 1 (Plasmodium falciparum (isolate 3D7)) (UniProt P62344). Description: PfCDPK1 kinase inhibitors, biochemical, TCAMS library (AID 1159585; cut-off not given, nearly all actives have IC50 up to about 0.98 µM;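 note: inhibitors leave more ATP so luminescence rises with inhibition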). As to conditions: recombinant PfCDPK1, Kinase-Glo ATP depletion luminescence.
Assay [6] has as its target Plasmodium falciparum protein kinase 6 (PK6, PF3D7_1337100) (UniProt Q8IDW1). Description: PfPK6 kinase inhibitors, biochemical, TCAMS library (AID 1159586). As to conditions: recombinant PfPK6, Kinase-Glo ATP depletion luminescence.
For assay [7], the target named is Protein kinase 7 (PK7), Plasmodium falciparum 3D7 (PF3D7_0213400) (UniProt Q7YTF7). Kind of assay: inhibition of Plasmodium PK7 catalytic activity – biochemical, TCAMS antimalarial set, Kinase-Glo luminescence (AID 1159587). The settings on record: recombinant PfPK7, Kinase-Glo ATP depletion luminescence. On the technique in general: In Kinase-Glo more light means more ATP remaining.

The target in assay [8] is Calcium-dependent protein kinase 4 (Plasmodium falciparum (isolate 3D7)) (UniProt Q8IBS5). Kind of assay: PfCDPK4 kinase inhibitors, biochemical, TCAMS library (AID 1159588; cut-off not given, nearly all actives have IC50 up to about 0.91 µM). The settings on record: recombinant PfCDPK4, Kinase-Glo ATP depletion luminescence.

SMILES strings stand for the structures. Unmarked numbers belong to inactive results. For some of these results: Measured potencies and affinities stand elsewhere. Activity calls are given as the source filed them. Unless noted, the rule behind the calls is not given here.

Sequence of L-lactate dehydrogenase (Plasmodium falciparum (isolate CDC / Honduras)) (Q27743 whole entry, looked up): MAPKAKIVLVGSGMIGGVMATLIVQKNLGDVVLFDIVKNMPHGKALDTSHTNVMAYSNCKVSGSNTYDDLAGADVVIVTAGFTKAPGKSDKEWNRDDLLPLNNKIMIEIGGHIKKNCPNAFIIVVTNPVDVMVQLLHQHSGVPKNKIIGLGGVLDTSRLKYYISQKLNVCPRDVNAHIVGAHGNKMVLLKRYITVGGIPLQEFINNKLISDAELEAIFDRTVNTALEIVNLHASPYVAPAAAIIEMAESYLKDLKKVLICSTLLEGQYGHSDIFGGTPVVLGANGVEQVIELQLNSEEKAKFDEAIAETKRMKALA
Sequence of Protein kinase 7 (PK7), Plasmodium falciparum 3D7 (PF3D7_0213400) (Q7YTF7 1-343): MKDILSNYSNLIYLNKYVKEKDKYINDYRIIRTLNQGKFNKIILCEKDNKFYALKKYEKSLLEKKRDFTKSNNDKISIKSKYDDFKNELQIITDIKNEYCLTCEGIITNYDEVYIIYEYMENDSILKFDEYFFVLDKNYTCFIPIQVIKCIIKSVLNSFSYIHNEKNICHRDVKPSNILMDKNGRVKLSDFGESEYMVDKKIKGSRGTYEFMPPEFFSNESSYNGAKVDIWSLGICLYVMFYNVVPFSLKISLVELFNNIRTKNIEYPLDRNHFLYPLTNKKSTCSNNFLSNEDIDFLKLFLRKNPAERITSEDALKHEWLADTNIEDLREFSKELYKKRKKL
Sequence of Calcium-dependent protein kinase 4 (Plasmodium falciparum (isolate 3D7)) (Q8IBS5 whole entry, looked up): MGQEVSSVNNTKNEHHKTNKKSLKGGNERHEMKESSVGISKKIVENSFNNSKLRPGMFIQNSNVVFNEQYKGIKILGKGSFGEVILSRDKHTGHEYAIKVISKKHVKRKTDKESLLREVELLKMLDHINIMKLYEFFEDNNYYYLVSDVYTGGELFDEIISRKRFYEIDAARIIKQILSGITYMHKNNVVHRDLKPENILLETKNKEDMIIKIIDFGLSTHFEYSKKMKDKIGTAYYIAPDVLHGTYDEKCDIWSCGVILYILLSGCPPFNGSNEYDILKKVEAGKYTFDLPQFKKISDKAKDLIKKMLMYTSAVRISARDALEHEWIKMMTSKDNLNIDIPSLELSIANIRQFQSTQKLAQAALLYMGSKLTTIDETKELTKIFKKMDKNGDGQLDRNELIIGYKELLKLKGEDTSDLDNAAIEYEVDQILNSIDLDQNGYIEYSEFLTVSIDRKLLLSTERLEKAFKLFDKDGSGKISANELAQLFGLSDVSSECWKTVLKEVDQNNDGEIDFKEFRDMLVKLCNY
Sequence of Plasmodium falciparum protein kinase 6 (PK6, PF3D7_1337100) (Q8IDW1 1-305): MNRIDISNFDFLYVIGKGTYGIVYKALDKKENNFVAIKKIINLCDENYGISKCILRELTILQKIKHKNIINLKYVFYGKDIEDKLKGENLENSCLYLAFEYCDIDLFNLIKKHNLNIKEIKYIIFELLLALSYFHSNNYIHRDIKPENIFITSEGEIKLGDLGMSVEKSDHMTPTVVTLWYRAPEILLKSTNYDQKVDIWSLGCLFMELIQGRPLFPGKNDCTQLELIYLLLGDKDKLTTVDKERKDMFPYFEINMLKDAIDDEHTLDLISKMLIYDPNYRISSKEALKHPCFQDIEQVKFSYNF
Sequence of Calcium-dependent protein kinase 1 (Plasmodium falciparum (isolate 3D7)) (P62344 whole entry, looked up): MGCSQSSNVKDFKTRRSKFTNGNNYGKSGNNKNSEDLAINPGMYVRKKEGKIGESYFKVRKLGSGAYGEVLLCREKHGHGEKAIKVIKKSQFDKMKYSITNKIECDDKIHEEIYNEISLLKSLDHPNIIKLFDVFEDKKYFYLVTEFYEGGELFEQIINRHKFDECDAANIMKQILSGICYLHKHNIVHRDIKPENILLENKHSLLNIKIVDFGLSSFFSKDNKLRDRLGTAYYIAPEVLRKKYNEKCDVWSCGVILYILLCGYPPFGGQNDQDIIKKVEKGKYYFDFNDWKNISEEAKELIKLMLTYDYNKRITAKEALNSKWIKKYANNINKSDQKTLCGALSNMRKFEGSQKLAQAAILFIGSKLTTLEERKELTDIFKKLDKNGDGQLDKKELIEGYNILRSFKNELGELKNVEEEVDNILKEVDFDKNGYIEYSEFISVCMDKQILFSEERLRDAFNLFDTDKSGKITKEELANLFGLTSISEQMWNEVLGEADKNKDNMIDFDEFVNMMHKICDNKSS

A word on the inhibition: it is the drop in the measured response relative to a control, in per cent. Consider `CN1CC[C@@H](Oc2cc(NC(=O)Nc3ccccc3Br)ccc2Cl)C1`, for which the growth inhibition is 6% in assay [1] and 100% (active) in assay [4]. Besides, the inhibition in assay [2] was 26%; in assay [3], 0%. In addition, the outcome in assay [5], in assay [6], in assay [7] and in assay [8] was inactive.
For the molecule `COc1ccc2nccc([C@@H](O)CN3CCC(NCc4cc5ccccn5n4)CC3)c2c1`, the growth inhibition is 18% in assay [1] and 99% (active) in assay [4]. Moreover, the figures for the inhibition in assay [2] and in assay [3] were 7% and -8%, respectively. Further, the outcome in assay [5], in assay [6], in assay [7] and in assay [8] was inactive.
As for `CCOc1c(N2CCN(CCCCNC(=O)c3ccc(NC(=O)c4ccc(Cl)cc4)cc3)CC2)ccc2ccccc12`, the growth inhibition in assay [1] was 45%; in assay [4] it was 100% (active). In addition, the inhibition was 18% in assay [2] and 0% in assay [3]. The outcome in assay [5], in assay [6], in assay [7] and in assay [8] was inactive.
Consider `Cc1cccc2[nH]c(-c3cccc(-c4cccc(NC(=O)CN5CCN(C)CC5)c4)c3)nc12`, for which the growth inhibition in assay [1] was 99% (active); in assay [4], 101% (active). The inhibition is 76% (active) in assay [2] and -1% in assay [3]. The outcome in assay [5], in assay [6], in assay [7] and in assay [8] was inactive.
For `CCC1(c2ccccc2)N=C(N)N(CCCc2ccccc2)C1=O` (stereo not given), the growth inhibition in assay [1] was 96% (active); in assay [4], 90% (active). Moreover, the figures for the inhibition in assay [2] and in assay [3] were 17% and 1%, respectively. The outcome in assay [5], in assay [6], in assay [7] and in assay [8] was inactive.
`Cc1cc(N[C@@H](CC(C)C)C(=O)NCc2cccs2)nc(NCCc2ccccc2)n1`: the growth inhibition was 8% in assay [1] and 94% (active) in assay [4]. In addition, the results for the inhibition in assay [2] and in assay [3] were 1% and -2%, respectively. Further, the result in assay [5], in assay [6], in assay [7] and in assay [8] was inactive.
For `CC(C)(C)S[C@H]1S[C@H](SC(C)(C)C)[C@@H](OC(=O)c2ccccc2)C(OC(=O)c2ccccc2)[C@H]1OC(=O)c1ccccc1` (stereo not given in full), the growth inhibition in assay [1] was 45%; in assay [4] it was 95% (active). Also, the inhibition is -2% in assay [2] and 5% in assay [3]. For the same molecule, the outcome in assay [5], in assay [6], in assay [7] and in assay [8] was inactive.
With `O=C(Nc1ccc(F)c(C(F)(F)F)c1)NC1CCN(CCCCCNC(=O)[C@@H]2C[C@H]2c2ccc(Cl)c(Cl)c2)CC1`, the growth inhibition in assay [1] is 16%; in assay [4], 100% (active). Further, the inhibition was 96% (active) in assay [2] and 0% in assay [3]. In addition, the outcome in assay [5], in assay [6], in assay [7] and in assay [8] was inactive.
Turning to `NC(=O)C1CCN(Cc2cccc(-c3cccc(-c4nc5ccc(C(F)(F)F)cc5[nH]4)c3)c2)CC1`, the growth inhibition in assay [1] and in assay [4] was 100% (active) each time. For the same molecule, the values for the inhibition in assay [2] and in assay [3] were 16% and 3%, respectively. Further, the result in assay [5], in assay [6], in assay [7] and in assay [8] was inactive.
For `COc1cccc2c(NCCNc3ccnc4c(OC)cccc34)ccnc12`, the growth inhibition in assay [1] was 86% (active); in assay [4], 93% (active). Besides, the inhibition in assay [2] was 11%; in assay [3], 0%. Moreover, the outcome in assay [5], in assay [6], in assay [7] and in assay [8] was inactive.
With `O=C(c1cc(-c2ccco2)[nH]n1)N1CCN(S(=O)(=O)c2ccc(Br)cc2)CC1`, the growth inhibition in assay [1] was 90% (active); in assay [4], 95% (active). Moreover, the inhibition was 1% in assay [2] and -5% in assay [3]. In addition, the outcome in assay [5], in assay [6], in assay [7] and in assay [8] was inactive.
`Cc1ccccc1C1CCN(C2CCC(NC(=O)/C=C/c3cc(F)cc(F)c3)CC2)CC1` (stereo not given): the growth inhibition in assay [1] was 33%; in assay [4], 99% (active). Besides, the inhibition in assay [2] is 53% (active); in assay [3], 3%. Besides, the outcome in assay [5], in assay [6], in assay [7] and in assay [8] was inactive.
As for `COc1ccc(Br)cc1/C=C/C(=O)Nc1cccc(C2CCCN(C)C2)c1` (stereo not given), the growth inhibition in assay [1] is 30%; in assay [4] it was 99% (active). Moreover, the inhibition is 12% in assay [2] and 1% in assay [3]. Also, the outcome in assay [5], in assay [6], in assay [7] and in assay [8] was inactive.
As to `Nc1nc(N)c2c(ccc3c2ccn3Cc2ccccn2)n1`, the growth inhibition in assay [1] is 94% (active); in assay [4] it was 90% (active). The figures for the inhibition in assay [2] and in assay [3] were 66% (active) and -1%, respectively. Also, the result in assay [5], in assay [6], in assay [7] and in assay [8] was inactive.
For the molecule `CC(C)(C)c1ccc(NC(=O)N[C@@H]2CCN(c3ccnc4ccccc34)C2)cc1`, the growth inhibition is 96% (active) in assay [1] and 102% (active) in assay [4]. Further, the inhibition in assay [2] is 23%; in assay [3], 0%. Moreover, the result in assay [5], in assay [6], in assay [7] and in assay [8] was inactive.
Regarding `COc1cc(Cc2cnc(N)nc2N)cc(OCCCCCC(=O)O)c1OC`, the growth inhibition was 2% in assay [1] and 95% (active) in assay [4]. Also, the values for the inhibition in assay [2] and in assay [3] were -16% and -4%, respectively. The result in assay [5], in assay [6], in assay [7] and in assay [8] was inactive.
For the molecule `O=C(Cc1cccc(OCCCN(Cc2cccc(C(F)(F)F)c2Cl)CC(c2ccccc2)c2ccccc2)c1)NCc1ccco1`, the values for the growth inhibition in assay [1] and in assay [4] were 84% (active) and 94% (active), respectively. Besides, the inhibition is 2% in assay [2] and -6% in assay [3]. Further, the result in assay [5], in assay [6], in assay [7] and in assay [8] was inactive.
Take `CCCc1cc(Cc2cnc(N)nc2N)cc(CCC)c1OCCCCCC(=O)OCC`: the growth inhibition in assay [1] was -3%; in assay [4], 95% (active). The inhibition in assay [2] is 12%; in assay [3] it was -1%. For the same molecule, the outcome in assay [5], in assay [6], in assay [7] and in assay [8] was inactive.
Take `O=C(O)C1CC(=O)N(c2ccc(Cl)cc2)C1` (stereo not given): the growth inhibition is 33% in assay [1] and 97% (active) in assay [4]. In addition, the inhibition in assay [2] was 51% (active); in assay [3] it was 6%. In addition, the outcome in assay [5], in assay [6], in assay [7] and in assay [8] was inactive.
In the case of `Cc1cccc2c(/C=C/C(=O)NC3CCC(CCN4CCc5ccc(C#N)cc5CC4)CC3)c[nH]c12` (stereo not given), the growth inhibition is 49% in assay [1] and 91% (active) in assay [4]. The inhibition is 18% in assay [2] and -1% in assay [3]. In addition, the result in assay [5], in assay [6], in assay [7] and in assay [8] was inactive.

The record behind these values is PubChem BioAssay.
